Measurements published in PubChem BioAssay (EPA / NIEHS).
Records with an inconclusive call do not appear. Calls of active or inactive are those of the source. The calls were made as follows, unless noted: active = hit-call score of the fitted dose curve at least 0.9, where 1 is the maximum; inconclusive = response in the unintended direction; inactive = score below 0.9.

Experiments:
[1] = ATG_TGFb_CIS: Attagene CIS-FACTORIAL HepG2 Assay for human Transforming Growth Factor (TGF) (AID 2282967; active = hit-call score of the fitted dose curve at least 0.9, where 1 is the maximum; inactive = score below 0.9); details: HepG2 Attagene CIS TGFb reporter, mRNA transcription; actives raise or lower the signal
Procedure, shortened: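 Endogenous TGFB1-linked transcription factor activity read as reporter mRNA via RT-PCR and capillary electrophoresis, 24 h after dosing transiently transfected HepG2 cells. Gain or loss of signal fitted relative to DMSO.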

[2] = target: Nuclear receptor subfamily 1 group I member 3 (Homo sapiens) (UniProt Q14994); test: ATG_CAR_TRANS: Attagene TRANS-FACTORIAL HepG2 Assay for human Constitutive Androstane Receptor (CAR) (AID 2282969); details: HepG2 Attagene TRANS-FACTORIAL CAR reporter;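 also: activators raise reporter mRNA above DMSO so AC50 marks induction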
Nuclear receptor subfamily 1 group I member 3 (Homo sapiens), sequence (Q14994 whole entry, looked up, the tested form may be a part): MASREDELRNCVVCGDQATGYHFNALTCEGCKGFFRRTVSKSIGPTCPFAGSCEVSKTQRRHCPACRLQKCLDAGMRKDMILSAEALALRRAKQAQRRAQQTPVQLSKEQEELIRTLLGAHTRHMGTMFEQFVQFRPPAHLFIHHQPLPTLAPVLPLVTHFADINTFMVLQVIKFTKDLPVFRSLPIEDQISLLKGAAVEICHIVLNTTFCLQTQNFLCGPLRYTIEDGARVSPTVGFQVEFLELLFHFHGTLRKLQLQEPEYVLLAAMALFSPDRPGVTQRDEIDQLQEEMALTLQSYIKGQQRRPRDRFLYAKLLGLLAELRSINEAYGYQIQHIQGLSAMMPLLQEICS
Procedure, shortened: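 Steps: transient transfection of HepG2 with multiple GAL4-UAS reporter units; 24 h compound incubation; RNA isolation, RT-PCR, 6-FAM primer extension, HpaI digest; capillary electrophoresis. Gain-of-signal relative to DMSO negative control.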

[3] = target: Estrogen receptor (Homo sapiens) (UniProt P03372); test: ATG_ERa_TRANS: Attagene TRANS-FACTORIAL HepG2 Assay for human Estrogen Receptor alpha (ERa) (AID 2282970); details: HepG2 Attagene TRANS ERa GAL4 reporter, mRNA
Estrogen receptor (Homo sapiens), sequence (P03372 whole entry, looked up, the tested form may be a part): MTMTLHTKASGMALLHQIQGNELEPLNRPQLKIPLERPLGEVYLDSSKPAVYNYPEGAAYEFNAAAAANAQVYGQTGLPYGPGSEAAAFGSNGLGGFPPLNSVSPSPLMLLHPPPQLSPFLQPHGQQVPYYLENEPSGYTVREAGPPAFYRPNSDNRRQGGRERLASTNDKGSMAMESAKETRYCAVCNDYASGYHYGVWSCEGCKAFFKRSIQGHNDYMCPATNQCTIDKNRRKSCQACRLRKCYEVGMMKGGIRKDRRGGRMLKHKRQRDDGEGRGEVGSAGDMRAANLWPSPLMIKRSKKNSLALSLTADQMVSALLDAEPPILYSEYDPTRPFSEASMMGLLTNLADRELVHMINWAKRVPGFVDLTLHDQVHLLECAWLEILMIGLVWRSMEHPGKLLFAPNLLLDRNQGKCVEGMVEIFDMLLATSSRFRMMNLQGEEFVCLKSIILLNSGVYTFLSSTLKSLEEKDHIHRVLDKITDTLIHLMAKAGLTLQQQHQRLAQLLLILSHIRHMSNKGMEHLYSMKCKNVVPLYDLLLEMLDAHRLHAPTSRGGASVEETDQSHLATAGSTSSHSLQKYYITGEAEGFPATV
Procedure, shortened: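 Liver-derived HepG2 cells expressing chimeric nuclear receptor-Gal4 proteins from transient transfection were exposed for 24 hours. Gain of reporter mRNA signal versus DMSO, read by capillary electrophoresis of FAM-labelled PCR products, was recorded.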

[4] = target: Steroid hormone receptor ERR1 (Homo sapiens) (UniProt P11474); test: ATG_ERRa_TRANS: Attagene TRANS-FACTORIAL HepG2 Assay for human Estrogen-Related Receptor alpha (ERRa) (AID 2282971); details: HepG2 Attagene TRANS reporter, ERRa transactivation
Steroid hormone receptor ERR1 (Homo sapiens), sequence (P11474 whole entry, looked up, the tested form may be a part): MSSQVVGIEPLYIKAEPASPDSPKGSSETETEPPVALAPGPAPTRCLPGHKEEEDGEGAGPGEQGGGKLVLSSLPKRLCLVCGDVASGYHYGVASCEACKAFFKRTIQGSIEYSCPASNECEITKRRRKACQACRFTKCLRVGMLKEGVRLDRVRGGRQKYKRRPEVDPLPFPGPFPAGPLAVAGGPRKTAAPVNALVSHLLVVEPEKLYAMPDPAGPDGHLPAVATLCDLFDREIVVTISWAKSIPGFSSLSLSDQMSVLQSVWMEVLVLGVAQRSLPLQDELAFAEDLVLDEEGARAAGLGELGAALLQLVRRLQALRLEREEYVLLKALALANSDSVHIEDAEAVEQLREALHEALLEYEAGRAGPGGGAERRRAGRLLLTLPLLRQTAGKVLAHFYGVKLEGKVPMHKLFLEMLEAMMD
Procedure, shortened: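 Reporter transcript induction was quantified by RT-PCR and capillary electrophoresis of FAM-labelled, HpaI-cut products after 24 h treatment of HepG2 cells carrying transiently transfected GAL4-UAS reporter units and an exogenous ERRa-Gal4 fusion; activity scored as increase over DMSO.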

[5] = target: X-box-binding protein 1 (Homo sapiens) (UniProt P17861); test: ATG_Xbp1_CIS: Attagene CIS-FACTORIAL HepG2 Assay for human X-box Binding Protein 1 (XBP1) (AID 2282972; active = hit-call score of the fitted dose curve at least 0.9, where 1 is the maximum; inactive = score below 0.9); details: HepG2 XBP1 cis-element reporter, Attagene multiplex; actives raise or lower the signal
X-box-binding protein 1 (Homo sapiens), sequence (P17861 whole entry, looked up): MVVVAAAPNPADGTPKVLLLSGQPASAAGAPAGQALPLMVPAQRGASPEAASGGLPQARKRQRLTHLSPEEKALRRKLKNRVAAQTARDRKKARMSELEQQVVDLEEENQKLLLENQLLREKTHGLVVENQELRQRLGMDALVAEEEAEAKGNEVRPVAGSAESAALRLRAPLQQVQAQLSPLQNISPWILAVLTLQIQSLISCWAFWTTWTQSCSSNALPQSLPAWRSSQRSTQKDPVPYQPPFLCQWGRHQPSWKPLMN
Procedure, shortened: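 Reporter transcripts were quantified by RT-PCR with fluorescent primer extension and capillary electrophoresis after 24 h chemical exposure. Cells: transiently transfected HepG2 carrying cis-regulated reporter constructs; data fitted bidirectionally relative to DMSO.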

[6] = ATG_M_19_TRANS: Attagene TRANS-FACTORIAL HepG2 Assay for M19 Transcription Factor (Internal Marker) (AID 2282974); details: HepG2 Attagene TRANS-FACTORIAL M19 internal marker reporter
Procedure, shortened: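 Using RT-PCR and capillary electrophoresis, reporter mRNA from transiently transfected human HepG2 cells was quantified following 24 h exposure; activity was fitted in the positive direction against DMSO.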

[7] = ATG_GAL4_TRANS: Attagene TRANS-FACTORIAL HepG2 Assay for GAL4 (Internal Marker) (AID 2282976); details: HepG2 Attagene TRANS GAL4 internal marker reporter
Procedure, shortened: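 First, HepG2 cells were transfected with reporter units under GAL4-UAS control. Next, they were treated with chemical for 24 h. Finally, RNA was reverse-transcribed, PCR-amplified, FAM-labelled and resolved by capillary electrophoresis, with induction scored against DMSO.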

[8] = target: Glucocorticoid receptor (Homo sapiens) (UniProt P04150); test: ATG_GR_TRANS: Attagene TRANS-FACTORIAL HepG2 Assay for human Glucocorticoid Receptor (GR) (AID 2282978); details: HepG2 Attagene TRANS GR reporter, mRNA transcription;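 also: activators score as hits since higher reporter transcript over DMSO is fitted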
Glucocorticoid receptor (Homo sapiens), sequence (P04150 whole entry, looked up, the tested form may be a part): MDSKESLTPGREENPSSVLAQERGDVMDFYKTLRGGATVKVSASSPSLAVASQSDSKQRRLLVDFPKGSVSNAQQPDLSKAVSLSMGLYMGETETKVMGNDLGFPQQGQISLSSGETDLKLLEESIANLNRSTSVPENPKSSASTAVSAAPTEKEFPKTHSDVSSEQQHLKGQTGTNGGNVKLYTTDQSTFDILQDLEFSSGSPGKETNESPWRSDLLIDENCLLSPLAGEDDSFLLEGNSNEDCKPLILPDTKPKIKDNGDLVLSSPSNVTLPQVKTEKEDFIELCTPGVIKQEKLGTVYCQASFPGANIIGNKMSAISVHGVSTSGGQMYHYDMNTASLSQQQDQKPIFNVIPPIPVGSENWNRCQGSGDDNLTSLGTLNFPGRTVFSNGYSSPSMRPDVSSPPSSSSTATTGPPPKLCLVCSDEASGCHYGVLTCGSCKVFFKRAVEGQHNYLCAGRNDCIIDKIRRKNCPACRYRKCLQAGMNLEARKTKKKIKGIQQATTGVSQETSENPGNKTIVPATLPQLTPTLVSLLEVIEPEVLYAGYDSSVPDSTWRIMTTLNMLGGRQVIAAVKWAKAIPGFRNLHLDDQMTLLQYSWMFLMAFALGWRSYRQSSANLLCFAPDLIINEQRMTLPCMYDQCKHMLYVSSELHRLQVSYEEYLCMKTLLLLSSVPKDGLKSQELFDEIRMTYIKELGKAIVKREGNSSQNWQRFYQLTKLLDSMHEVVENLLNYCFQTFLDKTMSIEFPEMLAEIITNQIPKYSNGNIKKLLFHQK
Procedure, shortened: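 Exogenous NR-GAL4 fusion activity was assessed through induced GAL4-UAS reporter transcripts in transfected human HepG2 cells, quantified after 24 h by RT-PCR and fluorescent capillary electrophoresis with DMSO as baseline.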

[9] = target: Estrogen-related receptor gamma (Homo sapiens) (UniProt P62508); test: ATG_ERRg_TRANS: Attagene TRANS-FACTORIAL HepG2 Assay for human Estrogen-Related Receptor gamma (ERRg) (AID 2282977); details: HepG2 Attagene TRANS reporter, ERRg transactivation;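 also: hits increase reporter signal over DMSO so potencies reflect activators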
Estrogen-related receptor gamma (Homo sapiens), sequence (P62508 whole entry, looked up, the tested form may be a part): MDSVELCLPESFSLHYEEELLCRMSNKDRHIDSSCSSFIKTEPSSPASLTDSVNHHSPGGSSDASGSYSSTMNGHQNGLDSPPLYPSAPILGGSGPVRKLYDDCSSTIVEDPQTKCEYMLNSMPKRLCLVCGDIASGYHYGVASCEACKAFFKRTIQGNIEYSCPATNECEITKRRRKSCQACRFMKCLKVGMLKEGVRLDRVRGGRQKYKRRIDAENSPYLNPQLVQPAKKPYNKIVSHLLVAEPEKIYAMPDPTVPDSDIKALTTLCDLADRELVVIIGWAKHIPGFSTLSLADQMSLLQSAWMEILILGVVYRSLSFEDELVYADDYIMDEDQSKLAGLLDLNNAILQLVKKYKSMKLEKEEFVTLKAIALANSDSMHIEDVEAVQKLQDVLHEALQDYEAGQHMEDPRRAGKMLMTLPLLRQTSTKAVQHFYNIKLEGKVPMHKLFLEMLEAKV
Procedure, shortened: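 Readout: fluorescent reporter-mRNA fragments resolved by capillary electrophoresis after RT-PCR and HpaI cut. Cells: transiently transfected HepG2 carrying GAL4-UAS reporters driven by exogenous NR-Gal4 chimeras, dosed 24 h. Activity fitted upward relative to DMSO baseline.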

[10] = ATG_VDRE_CIS: Attagene CIS-FACTORIAL HepG2 Assay for human Vitamin D Receptor Element (VDRE) (AID 2282968; active = hit-call score of the fitted dose curve at least 0.9, where 1 is the maximum; inactive = score below 0.9); details: HepG2 VDRE cis-reporter transcription, actives raise or lower the signal
Procedure, shortened: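 Transfected HepG2 reporter cells, chemical treatment 24 h. RNA isolated, cDNA amplified with reporter-specific primers, products analysed by capillary electrophoresis. Endpoint fitted in both directions versus DMSO.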

Measured: AC50

CCOP(=S)(OCC)SCS(=O)(=O)CC
inactive: [1] | [2] | [3] | [4] | [5] | [6] | [7] | [8]

CC(C)(C)c1ccccc1OP(=O)(Oc1ccccc1)Oc1ccccc1
inactive: [1] | [2] | [4] | [5] | [6] | [7] | [9] | [8]
active: [3] 5.03 µM

Cn1[nH]nnc1=S
inactive: [1] | [10] | [5] | [6] | [7]

OCC1CO1 (stereo not drawn)
inactive: [1] | [10] | [3] | [5] | [6]

CCN(CC)c1ccccc1
inactive: [1] | [10] | [3] | [5] | [6]

C=CC(=O)OCC(F)(F)C(F)F
active: [10] 90.3 µM
inactive: [1] | [4] | [5] | [7] | [8]

CC(O)C(F)(F)C(F)(F)F (stereo not drawn)
inactive: [1] | [2] | [3] | [4] | [5] | [6] | [7] | [9] | [8]

CCOS(=O)(=O)OCC
inactive: [1] | [10] | [5]

Cc1ccc(N)cc1N
inactive: [1] | [10] | [3] | [5] | [7] | [9] | [8]

[N-]=[N+]=[N-]
inactive: [1] | [2] | [3] | [5]

CC(O)C#N (stereo not drawn)
inactive: [1] | [10] | [3] | [5] | [7] | [8]

CCOP(=S)(NC(C)C)Oc1ccccc1C(=O)OC(C)C (stereo not drawn)
active: [3] 3.51 µM
inactive: [1] | [2] | [4] | [5] | [9] | [8]

NNC(N)=S
inactive: [1] | [10] | [5] | [6] | [7] | [8]

CCOP(=S)(Oc1ccc([N+](=O)[O-])cc1)c1ccccc1 (stereo not drawn)
active: [10] 6.46 µM | [3] 3.9 µM
inactive: [1] | [4] | [5] | [9]

N#Cc1c(-c2ccc(Cl)cc2)[nH]c(C(F)(F)F)c1Br
active: [10] 0.605 µM
inactive: [1] | [3] | [5] | [6] | [7] | [9] | [8]

Nc1ccc([N+](=O)[O-])cc1Cl
inactive: [1] | [10] | [3] | [5] | [6] | [7] | [8]

CCNc1nc(Cl)nc(NC(C)(C)C)n1
active: [3] 1.54 µM
inactive: [1] | [10] | [5] | [7] | [8]

CCOP(=O)(O)C(N)=O
inactive: [1] | [2] | [3] | [5] | [6] | [7]

Cc1ccc2c(c1N)C(=O)c1ccccc1C2=O
inactive: [1] | [2] | [4] | [5] | [6] | [9] | [8]
active: [3] 4.04 µM

O=[N+]([O-])c1cc(Cl)ccc1Cl
inactive: [1] | [10] | [3] | [5] | [8]

O=C(O)C(F)(F)OC(F)(F)C(F)(F)OC(F)(F)F
inactive: [1] | [2] | [3] | [4] | [5] | [6] | [7] | [9] | [8]

CCOP(=S)(OCC)SCSCC
active: [10] 35.4 µM | [3] 27.4 µM
inactive: [1] | [5] | [8]

O=C(O)C=CC(F)(C(F)(F)F)C(F)(F)F
inactive: [1] | [10] | [3] | [4] | [5] | [8]

Nc1ccc2ccccc2c1
inactive: [1] | [2] | [3] | [4] | [5] | [6] | [7] | [9]

O=S(=O)(c1ccc(O)cc1)c1ccc(O)cc1
inactive: [1] | [10] | [5] | [8]
active: [3] 1.06 µM

c1cc2c3c(cccc3c1)CC2
inactive: [1] | [2] | [3] | [5] | [6] | [8]

O=P(Oc1ccccc1)(Oc1ccccc1)Oc1ccccc1
inactive: [1] | [2] | [3] | [6] | [7] | [8]
active: [5] 49.4 µM

Cc1ccc(C(=O)Cl)cc1
inactive: [1] | [10] | [4] | [5] | [6] | [7] | [9] | [8]

CCCCc1ccccc1
inactive: [1] | [3] | [5] | [6]

CC(C)(C)OOC(C)(C)C
inactive: [1] | [5] | [6] | [7] | [8]

O=P(OCC(Br)CBr)(OCC(Br)CBr)OCC(Br)CBr (stereo not drawn)
inactive: [1] | [3]
active: [5] 8.88 µM

CO/N=C(/C(=O)OC)c1ccccc1COc1ccccc1C
inactive: [1] | [2] | [8]
active: [3] 2.6 µM | [5] 35.2 µM

CC(C)CBr
inactive: [1] | [3] | [5] | [7] | [9]

Cc1cccc(N)c1
inactive: [1] | [5]

CC(Cl)CN(C)C (stereo not drawn)
inactive: [1] | [3] | [5] | [6] | [8]

CCC1(c2ccccc2)C(=O)N=C(O)NC1=O (stereo not drawn)
inactive: [1] | [5] | [7]

CC(C)(C)N(NC(=O)c1ccc(Cl)cc1)C(=O)c1ccccc1
inactive: [1] | [3] | [5] | [7] | [8]

ClC(Cl)=C(c1ccc(Cl)cc1)c1ccccc1Cl
active: [3] 2.02 µM | [5] 100 µM
inactive: [1] | [2] | [6] | [8]

CC(=O)c1ccc(-c2ccccc2)cc1
active: [3] 6.19 µM
inactive: [1] | [2] | [5] | [8]

N#C/C=C/c1ccccc1
inactive: [1] | [2] | [5]

COP(=O)(O)OC
inactive: [1] | [2] | [3] | [5] | [6] | [8]

O=C(O)C1C(C(=O)O)C2(Cl)C(Cl)=C(Cl)C1(Cl)C2(Cl)Cl (stereo not drawn)
inactive: [1] | [3] | [5] | [8]

CCOC(=O)c1ccccc1N
inactive: [1] | [3] | [5] | [8]

C=CC(=O)OCC(CC)(COC(=O)C=C)COC(=O)C=C
active: [1] 49.4 µM
inactive: [3] | [4] | [5] | [8]

Clc1ccc(Oc2ccccc2)cc1
inactive: [1] | [2] | [5] | [8]
active: [3] 41.7 µM

C=C(C)C(=O)OCC1CO1 (stereo not drawn)
inactive: [1] | [5] | [7] | [8]

CC(C)(C)c1ccc(O)cc1
inactive: [1]
active: [5] 171 µM

CCCCOCCOP(=O)(OCCOCCCC)OCCOCCCC
inactive: [1] | [2] | [3] | [5] | [7] | [8]

CCCCN(CCCC)N=O
inactive: [1] | [3] | [5] | [7] | [8]

CC(Cl)(Cl)C(=O)O
inactive: [1] | [3] | [5] | [8]

O=C(O)C(Cl)Cl
inactive: [1] | [5] | [7] | [8]

CCCCC(CC)COC(=O)c1c(Br)c(Br)c(Br)c(Br)c1C(=O)OCC(CC)CCCC (stereo not drawn)
inactive: [1] | [3] | [5]
active: [8] 14.1 µM

Nc1ccc(Cl)cc1
inactive: [1] | [3] | [5] | [6] | [7]

ClC(Cl)c1ccccc1
inactive: [1] | [2] | [4] | [5] | [6] | [7] | [9] | [8]

FC(F)(F)C(F)(C(F)(F)F)C(F)(F)C(F)(F)CC1CO1 (stereo not drawn)
inactive: [1] | [3] | [5] | [8]

CC1=C(C(=O)Nc2ccccc2)S(=O)(=O)CCO1
inactive: [1] | [5] | [8]

Cc1ccc(O)cc1C
inactive: [1] | [5] | [6] | [7]
active: [3] 72.4 µM

CCOc1ccc(C(C)(C)COCc2cccc(Oc3ccccc3)c2)cc1
inactive: [1] | [2] | [3] | [5] | [6] | [8]

Cc1ccc([N+](=O)[O-])cc1C
inactive: [1] | [3] | [5] | [6] | [7]

O=C(O)CF
inactive: [1] | [5] | [6] | [7]

O=C(O)C(F)(F)OC(F)(F)C(F)(F)OC(F)(F)C(=O)O
inactive: [1] | [3] | [4] | [5] | [8]

Oc1ccccc1Br
inactive: [1] | [5] | [7] | [8]

O=S1(=O)OCC2C(CO1)C1(Cl)C(Cl)=C(Cl)C2(Cl)C1(Cl)Cl (stereo not drawn)
inactive: [1] | [2] | [3] | [8]
active: [5] 167 µM

Cc1c([N+](=O)[O-])cc2c(c1[N+](=O)[O-])C(C)(C)CC2(C)C
inactive: [1] | [3] | [4] | [5] | [7] | [8]

CC(=O)CCc1ccc2c(c1)OCO2
inactive: [1] | [2] | [3] | [5] | [7] | [9]

O=[N+]([O-])c1ccccc1
active: [3] 19.8 µM
inactive: [1] | [5]

COC(N)=O
inactive: [1] | [5] | [6] | [7] | [8]
